Source: PubChem BioAssay (NCI)
The panel holds about 83,000 compounds, 20% with a hit somewhere; the sample as a whole holds those more often.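 96-well plates, one dose, 48 hours. Percent growth reported; active if below 10.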 Calls of active or inactive are those of the source.

The compounds below were run on HL-60(TB) leukemia (assay: NCI-60 one-dose screen, 48 h (100 = growth as untreated, 0 = no growth, -100 = all killed)). Conditions: 10 µM unless noted.
In the case of `COc1ccc(CNCCCN2C(=O)c3ccc4c5c(ccc(c35)C2=O)C(=O)N(CCCNCCCCNCCCN)C4=O)c(OC)c1OC`, the growth is reported as 26.2% (inactive). With `C=C1C[C@H](O)[C@H](Br)C(C)(C)[C@@]12CCC(C)=C(Cl)C2` the growth was -8.6% (active). For `CCN1CCN(CC(=O)N2c3cccc4cccc(c34)N(C(=O)CN3CCN(CC)CC3)C2c2cn(-c3ccccc3)nc2-c2cccc([N+](=O)[O-])c2)CC1`, the growth was -63.9% (active).
